# Legend:
# Experiment in all cases: DAPPL (digital affinity profiling via proximity ligation, sequencing); 10 mM Tris-HCl pH 7.5, 50 mM NaCl, 1 mM DTT, 4% glycerol, room temperature, 30 min; GST-TFs on glutathione beads, 16-mer random dsDNA library, 0.1% formaldehyde crosslink after washing; high values mean tight binding
# [1] = target: T1, FLI1 (Homo sapiens, UniProt Q01543 1-452); conditions: protein: recombinant; tags: N-terminal GST; dsDNA, one strand shown
# T1 sequence: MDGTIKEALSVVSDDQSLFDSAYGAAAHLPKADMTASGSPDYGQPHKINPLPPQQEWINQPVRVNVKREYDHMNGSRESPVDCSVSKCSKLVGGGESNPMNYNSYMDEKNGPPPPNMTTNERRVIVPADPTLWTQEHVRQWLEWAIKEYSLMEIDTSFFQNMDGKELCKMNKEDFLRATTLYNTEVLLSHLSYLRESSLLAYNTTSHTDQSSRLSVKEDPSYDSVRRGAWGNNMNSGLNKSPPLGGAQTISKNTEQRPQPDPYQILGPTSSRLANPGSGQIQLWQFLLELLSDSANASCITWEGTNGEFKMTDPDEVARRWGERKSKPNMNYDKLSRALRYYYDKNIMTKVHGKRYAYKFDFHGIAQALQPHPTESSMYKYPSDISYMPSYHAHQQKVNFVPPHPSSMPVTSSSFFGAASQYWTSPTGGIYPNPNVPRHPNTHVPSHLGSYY
# Summary of the method: (§1)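 GST fusions of human transcription factors were expressed in yeast and captured with glutathione beads. Once given DNA barcodes and pooled alongside a tag-only sample, they were incubated for 30 min at room temperature with 200 nmole of a random double-stranded 16-mer DNA library in Tris/NaCl/DTT/glycerol buffer, then washed, crosslinked (0.1% formaldehyde), proximity-ligated, PCR-amplified and sequenced on an Illumina NextSeq500. The binding signal of each hexamer is its read frequency for a factor divided by its frequency for the tag-only sample.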
# [2] = target: T2, ELK1 (Homo sapiens, UniProt P19419 1-428); conditions: protein: recombinant; tags: N-terminal GST; dsDNA, one strand shown
# T2 sequence: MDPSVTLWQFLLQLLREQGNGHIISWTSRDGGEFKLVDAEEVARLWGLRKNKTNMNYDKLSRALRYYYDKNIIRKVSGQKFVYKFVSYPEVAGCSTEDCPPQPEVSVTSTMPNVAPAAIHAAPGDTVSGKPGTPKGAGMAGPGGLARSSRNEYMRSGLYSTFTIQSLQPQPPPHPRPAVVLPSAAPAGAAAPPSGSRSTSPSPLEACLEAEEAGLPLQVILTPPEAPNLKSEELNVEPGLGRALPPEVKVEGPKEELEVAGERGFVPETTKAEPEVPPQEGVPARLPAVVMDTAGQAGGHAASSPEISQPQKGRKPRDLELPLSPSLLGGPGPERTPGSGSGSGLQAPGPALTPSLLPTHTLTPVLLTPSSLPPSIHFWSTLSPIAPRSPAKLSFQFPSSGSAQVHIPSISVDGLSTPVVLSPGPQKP
# Summary of the method: as §1
# [3] = target: T3, GABPA (Homo sapiens, UniProt Q06546 1-454); conditions: protein: recombinant; tags: N-terminal GST; dsDNA, one strand shown
# T3 sequence: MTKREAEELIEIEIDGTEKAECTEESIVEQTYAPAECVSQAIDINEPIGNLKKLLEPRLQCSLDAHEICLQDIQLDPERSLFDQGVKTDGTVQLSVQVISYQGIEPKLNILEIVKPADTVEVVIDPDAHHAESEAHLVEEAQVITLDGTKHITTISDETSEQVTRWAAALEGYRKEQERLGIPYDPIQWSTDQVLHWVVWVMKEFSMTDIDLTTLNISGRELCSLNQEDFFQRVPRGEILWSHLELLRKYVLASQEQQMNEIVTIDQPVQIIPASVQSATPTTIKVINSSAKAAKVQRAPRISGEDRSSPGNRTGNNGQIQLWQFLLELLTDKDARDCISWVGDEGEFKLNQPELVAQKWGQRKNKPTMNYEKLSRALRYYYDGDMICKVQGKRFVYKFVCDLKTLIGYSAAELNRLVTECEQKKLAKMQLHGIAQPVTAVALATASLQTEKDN
# Summary of the method: as §1
# [4] = target: T4, ERG (Homo sapiens, UniProt P11308 1-479); conditions: protein: recombinant; tags: N-terminal GST; dsDNA, one strand shown
# T4 sequence: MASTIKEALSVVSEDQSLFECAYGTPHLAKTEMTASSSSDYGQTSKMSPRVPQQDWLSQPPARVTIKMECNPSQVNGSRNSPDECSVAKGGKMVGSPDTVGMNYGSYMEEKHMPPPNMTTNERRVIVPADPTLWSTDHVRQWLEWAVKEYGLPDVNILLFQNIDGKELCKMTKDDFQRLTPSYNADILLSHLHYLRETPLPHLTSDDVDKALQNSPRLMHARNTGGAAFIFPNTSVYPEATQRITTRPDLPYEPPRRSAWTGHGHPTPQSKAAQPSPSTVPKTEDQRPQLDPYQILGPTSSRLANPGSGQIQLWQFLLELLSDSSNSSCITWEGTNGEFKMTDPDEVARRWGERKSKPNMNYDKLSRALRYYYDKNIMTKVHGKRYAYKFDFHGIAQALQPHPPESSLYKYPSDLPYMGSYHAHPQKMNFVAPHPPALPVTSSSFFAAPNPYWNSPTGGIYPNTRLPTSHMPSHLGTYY
# Summary of the method: as §1
# [5] = target: ELF1 (Homo sapiens, UniProt P32519 1-619); conditions: protein: recombinant; tags: N-terminal GST; dsDNA, one strand shown
# Chain of ELF1 (P32519 whole entry): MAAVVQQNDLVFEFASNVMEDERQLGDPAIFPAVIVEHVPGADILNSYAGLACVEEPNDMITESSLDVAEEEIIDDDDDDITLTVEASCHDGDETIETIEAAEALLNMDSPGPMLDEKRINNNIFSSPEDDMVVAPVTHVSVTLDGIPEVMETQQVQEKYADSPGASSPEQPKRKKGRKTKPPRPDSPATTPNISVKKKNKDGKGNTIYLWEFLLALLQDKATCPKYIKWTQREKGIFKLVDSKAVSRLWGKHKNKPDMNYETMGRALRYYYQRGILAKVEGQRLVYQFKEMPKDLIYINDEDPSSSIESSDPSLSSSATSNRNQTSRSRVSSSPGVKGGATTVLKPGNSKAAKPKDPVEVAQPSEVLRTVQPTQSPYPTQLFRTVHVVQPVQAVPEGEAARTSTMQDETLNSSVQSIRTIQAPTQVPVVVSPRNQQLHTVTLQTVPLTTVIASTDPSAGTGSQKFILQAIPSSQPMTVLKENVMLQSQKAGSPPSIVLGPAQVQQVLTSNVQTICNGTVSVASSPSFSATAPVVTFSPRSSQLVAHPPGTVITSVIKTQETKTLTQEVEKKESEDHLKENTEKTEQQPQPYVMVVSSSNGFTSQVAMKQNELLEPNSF
# Summary of the method: as §1
# [6] = target: T5, EHF (Homo sapiens, UniProt Q9NZC4 1-300); conditions: protein: recombinant; tags: N-terminal GST; dsDNA, one strand shown
# T5 sequence: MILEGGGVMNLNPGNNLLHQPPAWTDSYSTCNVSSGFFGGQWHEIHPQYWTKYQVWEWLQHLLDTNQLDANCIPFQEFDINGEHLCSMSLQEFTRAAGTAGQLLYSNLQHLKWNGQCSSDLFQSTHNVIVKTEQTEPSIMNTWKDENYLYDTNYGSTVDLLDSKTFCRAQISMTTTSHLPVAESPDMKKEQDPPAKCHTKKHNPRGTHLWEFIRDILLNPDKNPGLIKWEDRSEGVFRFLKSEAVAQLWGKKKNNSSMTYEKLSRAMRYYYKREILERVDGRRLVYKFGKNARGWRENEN
# Summary of the method: as §1
# [7] = target: SPI1 (Homo sapiens, UniProt P17947 1-270); conditions: protein: recombinant; tags: N-terminal GST; dsDNA, one strand shown
# Summary of the method: as §1
# [8] = target: SPIB (Homo sapiens, UniProt Q01892 1-262); conditions: protein: recombinant; tags: N-terminal GST; dsDNA, one strand shown
# Chain of SPIB (Q01892 whole entry): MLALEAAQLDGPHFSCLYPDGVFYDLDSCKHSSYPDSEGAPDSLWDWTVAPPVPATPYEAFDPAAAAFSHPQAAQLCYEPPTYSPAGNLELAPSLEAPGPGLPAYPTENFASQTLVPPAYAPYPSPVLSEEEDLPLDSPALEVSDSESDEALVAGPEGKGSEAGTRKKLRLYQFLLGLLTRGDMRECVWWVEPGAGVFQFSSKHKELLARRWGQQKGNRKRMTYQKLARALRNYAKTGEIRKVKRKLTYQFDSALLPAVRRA
# Summary of the method: as §1
# [9] = target: T6, ELK3 (Homo sapiens, UniProt P41970 1-407); conditions: protein: recombinant; tags: N-terminal GST; dsDNA, one strand shown
# T6 sequence: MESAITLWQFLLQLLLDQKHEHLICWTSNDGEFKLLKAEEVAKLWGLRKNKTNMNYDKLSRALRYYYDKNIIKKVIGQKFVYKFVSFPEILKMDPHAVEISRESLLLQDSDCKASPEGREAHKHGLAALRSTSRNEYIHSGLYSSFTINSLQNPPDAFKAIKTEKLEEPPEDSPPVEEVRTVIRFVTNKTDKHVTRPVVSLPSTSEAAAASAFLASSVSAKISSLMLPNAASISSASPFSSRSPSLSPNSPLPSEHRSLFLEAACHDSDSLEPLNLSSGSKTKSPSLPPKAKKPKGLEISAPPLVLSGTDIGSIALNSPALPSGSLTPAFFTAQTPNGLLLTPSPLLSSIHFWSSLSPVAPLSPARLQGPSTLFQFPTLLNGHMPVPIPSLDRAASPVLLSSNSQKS
# Summary of the method: as §1
# [10] = target: T7, FEV (Homo sapiens, UniProt Q99581 1-238); conditions: protein: recombinant; tags: N-terminal GST; dsDNA, one strand shown
# T7 sequence: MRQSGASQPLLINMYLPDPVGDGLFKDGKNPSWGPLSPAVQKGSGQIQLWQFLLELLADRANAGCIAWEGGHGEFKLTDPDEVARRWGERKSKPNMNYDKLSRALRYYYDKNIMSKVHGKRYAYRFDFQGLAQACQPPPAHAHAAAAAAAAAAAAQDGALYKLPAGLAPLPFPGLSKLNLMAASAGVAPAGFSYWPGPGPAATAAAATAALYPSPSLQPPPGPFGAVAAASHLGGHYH
# Summary of the method: as §1
# [11] = target: ETV5 (Homo sapiens, UniProt P41161 1-510); conditions: protein: recombinant; tags: N-terminal GST; dsDNA, one strand shown
# Chain of ETV5 (P41161 whole entry): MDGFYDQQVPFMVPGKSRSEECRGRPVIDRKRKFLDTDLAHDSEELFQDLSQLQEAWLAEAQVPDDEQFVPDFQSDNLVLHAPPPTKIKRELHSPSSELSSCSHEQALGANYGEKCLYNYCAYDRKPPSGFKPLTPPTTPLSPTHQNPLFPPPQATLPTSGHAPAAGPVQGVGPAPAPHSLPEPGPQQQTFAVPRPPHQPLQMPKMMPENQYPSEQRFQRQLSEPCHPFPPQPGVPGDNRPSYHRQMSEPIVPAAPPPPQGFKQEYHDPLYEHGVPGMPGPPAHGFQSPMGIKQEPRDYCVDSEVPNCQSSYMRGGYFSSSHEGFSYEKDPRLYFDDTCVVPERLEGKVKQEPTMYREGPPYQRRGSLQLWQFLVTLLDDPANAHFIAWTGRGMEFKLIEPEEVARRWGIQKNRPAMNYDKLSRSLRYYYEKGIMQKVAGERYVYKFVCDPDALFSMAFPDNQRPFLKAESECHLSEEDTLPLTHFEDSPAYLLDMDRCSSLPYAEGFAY
# Summary of the method: as §1
# [12] = target: HSF1 (Homo sapiens, UniProt Q00613 1-529); conditions: protein: recombinant; tags: N-terminal GST; chain copies: 3; dsDNA, one strand shown
# Chain of HSF1 (Q00613 whole entry): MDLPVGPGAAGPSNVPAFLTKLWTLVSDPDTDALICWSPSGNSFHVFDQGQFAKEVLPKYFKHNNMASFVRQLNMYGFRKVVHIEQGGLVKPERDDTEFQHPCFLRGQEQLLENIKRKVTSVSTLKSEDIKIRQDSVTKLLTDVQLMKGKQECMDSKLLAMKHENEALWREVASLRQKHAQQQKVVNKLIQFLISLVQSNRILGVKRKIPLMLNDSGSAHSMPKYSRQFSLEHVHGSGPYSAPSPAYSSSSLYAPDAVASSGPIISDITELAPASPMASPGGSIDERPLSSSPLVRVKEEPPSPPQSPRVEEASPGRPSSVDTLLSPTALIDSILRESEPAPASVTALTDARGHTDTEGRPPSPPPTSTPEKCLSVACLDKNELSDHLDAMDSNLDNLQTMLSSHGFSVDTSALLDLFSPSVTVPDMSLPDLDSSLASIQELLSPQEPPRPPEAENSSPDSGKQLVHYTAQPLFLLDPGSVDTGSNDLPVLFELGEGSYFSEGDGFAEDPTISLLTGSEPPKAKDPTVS
# Summary of the method: as §1
# [13] = target: T8, SPIC (Homo sapiens, UniProt Q8N5J4 1-248); conditions: protein: recombinant; tags: N-terminal GST; dsDNA, one strand shown
# T8 sequence: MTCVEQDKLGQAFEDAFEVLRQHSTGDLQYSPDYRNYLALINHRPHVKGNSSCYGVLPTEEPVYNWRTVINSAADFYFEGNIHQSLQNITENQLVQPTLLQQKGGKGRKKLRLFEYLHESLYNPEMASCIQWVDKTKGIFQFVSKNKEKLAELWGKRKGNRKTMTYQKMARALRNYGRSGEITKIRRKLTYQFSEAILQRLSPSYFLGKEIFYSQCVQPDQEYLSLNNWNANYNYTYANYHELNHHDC
# Summary of the method: as §1
# [14] = target: ELF4 (Homo sapiens, UniProt Q99607 1-663); conditions: protein: recombinant; tags: N-terminal GST; dsDNA, one strand shown
# Chain of ELF4 (Q99607 whole entry): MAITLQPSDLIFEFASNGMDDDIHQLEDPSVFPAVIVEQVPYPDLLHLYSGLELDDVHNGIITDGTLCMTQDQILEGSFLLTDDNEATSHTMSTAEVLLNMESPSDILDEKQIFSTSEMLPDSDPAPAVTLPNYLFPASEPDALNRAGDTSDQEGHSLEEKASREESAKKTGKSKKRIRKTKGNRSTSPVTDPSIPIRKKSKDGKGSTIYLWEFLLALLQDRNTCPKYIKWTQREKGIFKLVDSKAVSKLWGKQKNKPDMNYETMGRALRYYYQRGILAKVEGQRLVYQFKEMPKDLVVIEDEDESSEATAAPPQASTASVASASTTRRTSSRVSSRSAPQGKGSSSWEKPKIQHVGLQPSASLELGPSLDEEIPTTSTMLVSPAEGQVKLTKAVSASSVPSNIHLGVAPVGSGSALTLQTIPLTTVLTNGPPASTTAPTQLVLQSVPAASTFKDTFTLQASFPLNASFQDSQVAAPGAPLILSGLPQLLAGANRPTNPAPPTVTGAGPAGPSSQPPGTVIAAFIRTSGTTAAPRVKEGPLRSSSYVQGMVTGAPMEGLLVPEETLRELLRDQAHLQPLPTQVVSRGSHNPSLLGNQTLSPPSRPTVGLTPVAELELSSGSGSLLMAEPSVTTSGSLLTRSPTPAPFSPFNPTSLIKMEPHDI
# Summary of the method: as §1
# [15] = target: T9, ELK4 (Homo sapiens, UniProt P28324-2 1-405); conditions: protein: recombinant; tags: N-terminal GST; dsDNA, one strand shown
# T9 sequence: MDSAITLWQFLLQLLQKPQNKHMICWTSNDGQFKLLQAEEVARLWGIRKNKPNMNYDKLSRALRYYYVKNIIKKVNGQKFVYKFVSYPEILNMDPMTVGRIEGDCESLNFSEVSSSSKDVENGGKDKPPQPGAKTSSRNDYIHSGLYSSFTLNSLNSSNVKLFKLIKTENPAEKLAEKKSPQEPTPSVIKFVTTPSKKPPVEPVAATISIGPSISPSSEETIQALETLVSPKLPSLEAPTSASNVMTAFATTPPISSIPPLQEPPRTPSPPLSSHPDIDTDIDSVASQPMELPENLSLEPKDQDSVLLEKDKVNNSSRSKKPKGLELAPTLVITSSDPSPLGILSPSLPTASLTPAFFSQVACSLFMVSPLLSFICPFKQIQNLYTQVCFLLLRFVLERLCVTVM
# Summary of the method: as §1
# [16] = target: T10, ETV2 (Homo sapiens, UniProt O00321 1-342); conditions: protein: recombinant; tags: N-terminal GST; dsDNA, one strand shown
# T10 sequence: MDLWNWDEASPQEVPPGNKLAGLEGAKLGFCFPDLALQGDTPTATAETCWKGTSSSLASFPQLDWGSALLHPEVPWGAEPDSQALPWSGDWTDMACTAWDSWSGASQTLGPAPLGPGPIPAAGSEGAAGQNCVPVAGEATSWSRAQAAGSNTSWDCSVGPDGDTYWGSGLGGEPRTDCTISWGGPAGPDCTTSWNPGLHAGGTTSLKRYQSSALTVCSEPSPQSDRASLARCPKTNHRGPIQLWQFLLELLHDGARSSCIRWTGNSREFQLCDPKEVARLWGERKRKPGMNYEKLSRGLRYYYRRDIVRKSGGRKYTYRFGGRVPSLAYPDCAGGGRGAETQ
# Summary of the method: as §1
# [17] = target: T11, ELF3 (Homo sapiens, UniProt P78545 1-371); conditions: protein: recombinant; tags: N-terminal GST; dsDNA, one strand shown
# T11 sequence: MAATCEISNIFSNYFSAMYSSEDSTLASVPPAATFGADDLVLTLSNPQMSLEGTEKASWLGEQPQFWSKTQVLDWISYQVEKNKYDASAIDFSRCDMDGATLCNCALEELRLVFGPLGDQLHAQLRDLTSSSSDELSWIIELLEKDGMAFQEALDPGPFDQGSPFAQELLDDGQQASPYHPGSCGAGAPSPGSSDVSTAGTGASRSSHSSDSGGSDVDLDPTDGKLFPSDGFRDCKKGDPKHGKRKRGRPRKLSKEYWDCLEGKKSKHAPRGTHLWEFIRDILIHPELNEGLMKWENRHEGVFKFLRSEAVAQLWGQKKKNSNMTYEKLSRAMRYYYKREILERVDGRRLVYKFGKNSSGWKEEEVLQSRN
# Summary of the method: as §1
# [18] = target: CRX (Homo sapiens, UniProt O43186 1-299); conditions: protein: recombinant; tags: N-terminal GST; dsDNA, one strand shown
# Chain of CRX (O43186 whole entry): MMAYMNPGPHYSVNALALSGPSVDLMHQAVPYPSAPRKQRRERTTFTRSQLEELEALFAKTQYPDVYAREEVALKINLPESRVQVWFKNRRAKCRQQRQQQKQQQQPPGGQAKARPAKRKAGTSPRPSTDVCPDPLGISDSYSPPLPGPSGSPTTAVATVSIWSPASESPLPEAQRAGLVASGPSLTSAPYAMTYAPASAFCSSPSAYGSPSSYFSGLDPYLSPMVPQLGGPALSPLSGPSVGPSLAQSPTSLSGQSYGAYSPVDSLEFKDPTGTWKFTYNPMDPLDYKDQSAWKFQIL
# Summary of the method: as §1
# [19] = target: ETV1 (Homo sapiens, UniProt P50549 1-477); conditions: protein: recombinant; tags: N-terminal GST; dsDNA, one strand shown
# Chain of ETV1 (P50549 whole entry): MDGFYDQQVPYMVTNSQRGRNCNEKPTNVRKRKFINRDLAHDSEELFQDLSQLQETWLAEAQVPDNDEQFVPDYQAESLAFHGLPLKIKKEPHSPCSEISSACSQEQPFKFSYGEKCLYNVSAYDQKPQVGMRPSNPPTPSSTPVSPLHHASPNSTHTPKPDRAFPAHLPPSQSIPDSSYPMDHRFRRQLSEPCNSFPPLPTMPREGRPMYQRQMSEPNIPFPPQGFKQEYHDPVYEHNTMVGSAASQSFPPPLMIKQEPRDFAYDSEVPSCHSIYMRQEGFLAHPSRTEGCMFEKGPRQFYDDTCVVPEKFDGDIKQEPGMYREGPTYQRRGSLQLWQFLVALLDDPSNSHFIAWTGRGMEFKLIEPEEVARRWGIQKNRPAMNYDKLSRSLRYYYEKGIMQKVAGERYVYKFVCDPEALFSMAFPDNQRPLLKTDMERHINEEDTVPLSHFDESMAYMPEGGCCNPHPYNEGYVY
# Summary of the method: as §1
sequence,measurement,setting,value
ATAAAA,binding signal,[1],"1.09 fold enrichment (6-mer frequency, TF over GST control)"
same,binding signal,[2],"1.15 fold enrichment (6-mer frequency, TF over GST control)"
same,binding signal,[3],"1.1 fold enrichment (6-mer frequency, TF over GST control)"
same,binding signal,[4],"1.09 fold enrichment (6-mer frequency, TF over GST control)"
same,binding signal,[5],"1.12 fold enrichment (6-mer frequency, TF over GST control)"
same,binding signal,[6],"1.1 fold enrichment (6-mer frequency, TF over GST control)"
same,binding signal,[7],"1.17 fold enrichment (6-mer frequency, TF over GST control)"
same,binding signal,[8],"1.21 fold enrichment (6-mer frequency, TF over GST control)"
same,binding signal,[9],"1.12 fold enrichment (6-mer frequency, TF over GST control)"
same,binding signal,[10],"1.15 fold enrichment (6-mer frequency, TF over GST control)"
same,binding signal,[11],"1.12 fold enrichment (6-mer frequency, TF over GST control)"
same,binding signal,[12],"1.31 fold enrichment (6-mer frequency, TF over GST control)"
same,binding signal,[13],"1.02 fold enrichment (6-mer frequency, TF over GST control)"
same,binding signal,[14],"1.2 fold enrichment (6-mer frequency, TF over GST control)"
same,binding signal,[15],"1.17 fold enrichment (6-mer frequency, TF over GST control)"
same,binding signal,[16],"1.2 fold enrichment (6-mer frequency, TF over GST control)"
same,binding signal,[17],"1.2 fold enrichment (6-mer frequency, TF over GST control)"
same,binding signal,[18],"1.43 fold enrichment (6-mer frequency, TF over GST control)"
same,binding signal,[19],"1.16 fold enrichment (6-mer frequency, TF over GST control)"

# — article PMC7862700, “An all-to-all approach to the identification of sequence-specific readers for epigenetic DNA modifications on cytosine”
